In the library only some 19% were active in any assay of this set; here they are far more common.
HT1080-NT tox: kills 2HG-producing HT-1080-NT fibrosarcoma cells; Potency, µM (highest dose often 46.1 µM), without a hit: top-dose activity, negative = less viability, hits mostly cytotoxic; 360,000 tested, 1.6% active; AID 686970; HT-1080-NT fibrosarcoma viability, CellTiter-Glo ATP luminescence, 48 h;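 also: NT is the 2HG producing partner of a matched IDH1 knockdown line; 0% = DMSO-treated cells and -100% = media-only wells without cells; nearly all actives have a fitted effect of over 55% in size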
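750 cells/well, RPMI + 5% FBS; 2 h settle, compound pin-transfer, 48 h at 37 degrees C. CellTiter-Glo 10 min RT, luminescence. Normalized to DMSO and media-only wells.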
KB-V1 MDR tox: KB-V1 MDR subline cytotoxicity. KB-V1 MDR cells viability, CellTiter-Glo, 72 h. 400,000 tested, 3.4% active. Potency, µM (highest dose often 46.1 µM), usual class: cytotoxic. AID 1347076; also: nearly all actives have a fitted effect of over 60% in size
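Luminescent ATP read-out (CellTiter-Glo, 10 min) measures survival of drug-selected KB-V1 MDR cells after 72 h, 37 degrees C compound exposure. Medium: phenol-red-free DMEM, 10% FBS. Values from fitted concentration-response curves.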
TDP1 cell CPT: DT40-hTDP1 cell growth loss with CPT | chicken DT40 Tdp1-/-;hTDP1 cells + 20 nM CPT, ATP luminescence, 48 h | Potency, µM (series often up to 46.2 µM), without a hit: at the top dose activity change, negative = growth inhibition, hits mostly inhibitors | 420,000 tested, 12% active | AID 686979; also: nearly all actives have a fitted effect of over 55% in size
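Cell growth measured by CellTiter-Glo luminescence after a minimum 48 h, 37 C compound exposure with 20 nM CPT in Tdp1-knockout DT40 cells stably expressing hTDP1, seeded 400/well; qHTS titration format.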
HT1080 IDH1KD tx: toxicity to HT-1080 IDH1 knockdown cells (counter line); HT-1080 IDH1 knockdown viability, ATP luminescence, 48 h; Potency, µM (series often up to 46.1 µM), for the others: at the highest dose activity, negative = toxicity, actives largely listed as cytotoxic; 360,000 tested, 2% active;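 also: 0% = DMSO wells and -100% = cell-free medium wells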
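% activity derives from luminescence (CellTiter-Glo), normalised to DMSO and no-cell wells. HT-1080-IDH1KD cells, 750/well, had 48 h compound exposure at 37 °C.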
KB-3-1 cytotox: KB-3-1 parental cell cytotoxicity. KB-3-1 viability, CellTiter-Glo ATP luminescence, 72 h. Potency, µM (series often up to 46.1 µM), hits mostly cytotoxic. 400,000 tested, 1.4% active. AID 1347075; also: nearly all actives have a fitted effect of over 60% in size
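Viability of parental KB-3-1 cells, measured by CellTiter-Glo luminescence, followed a 72 h incubation at 37 °C with pinned compounds in phenol-red-free DMEM containing 10% FBS.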
TDP1 cell noCPT: qHTS for Inhibitors of human tyrosyl-DNA phosphodiesterase 1 (TDP1): qHTS in cells in absence of CPT; Potency, µM (highest dose often 46.2 µM), for the others: at the highest dose activity change, negative = growth inhibition, actives largely listed as inhibitors; 420,000 tested, 15% active; AID 686978, 2013; DT40 Tdp1-/- hTDP1 cells, no CPT, ATP luminescence, 48 h; also: nearly all actives have a fitted effect of over 55% in size
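Cells were dispensed at 400 per well, compounds added by pin tool, plates incubated ≥48 hr at 37 °C, then CellTiter-Glo added for 30 min at room temperature before luminescence reading. Line: DT40 Tdp1-/- complemented with hTDP1; camptothecin omitted.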
The depositor's hits bear a star; [ ] = remark or other dose. Calls follow the shape of the dose curve; as a rule, active = well fitted curve in the direction sought with a large enough effect; inconclusive = small, poorly fitted or top-dose-only effect, or another doubt; inactive = no such curve, though single readings can be large; an effect the other way counts as inactive or inconclusive. Unless noted, % is scaled to controls: 0 for no effect and ±100 for the full control effect; potency is read from the fitted curve at half-maximal effect.

`CCOC(=O)c1ccc(N2C(=O)CC(N(C)CCc3ccc(OC)c(OC)c3)C2=O)cc1` (stereo not given) gave HT1080-NT tox -3%, KB-V1 MDR tox inactive, TDP1 cell CPT 16µM*, HT1080 IDH1KD tx -1%, KB-3-1 cytotox inactive and TDP1 cell noCPT inconclusive.
Screening O=C1OCC(c2ccc(Cl)s2)=C1c1ccccc1[N+](=O)[O-] returned HT1080-NT tox -6%, KB-V1 MDR tox inactive, TDP1 cell CPT 0%, HT1080 IDH1KD tx -4%, KB-3-1 cytotox inactive and TDP1 cell noCPT inconclusive.
Screening Cc1ccc2c(c1)N(S(=O)(=O)c1ccc(CN3C(=O)c4cccnc4C3=O)cc1)CCO2 returned HT1080-NT tox 7%, KB-V1 MDR tox inactive, TDP1 cell CPT -4%, HT1080 IDH1KD tx 14%, KB-3-1 cytotox inconclusive and TDP1 cell noCPT 30%.
Cc1ccc(N=Cc2nc(/C=C/c3cccc([N+](=O)[O-])c3)oc2O)cc1 was read as HT1080-NT tox 22%, KB-V1 MDR tox 16µM*, TDP1 cell CPT inconclusive, HT1080 IDH1KD tx 7%, KB-3-1 cytotox inactive and TDP1 cell noCPT inconclusive.
`CCOc1cc(N2CCOCC2)c(OCC)cc1NC(=O)CN1C(=O)NC2(CCCCC2)C1=O` gave HT1080-NT tox 0%, TDP1 cell CPT 11%, HT1080 IDH1KD tx 9% and TDP1 cell noCPT 0%.
Screening CN(Cc1ccccc1)c1ccc(-c2nc(-c3ccco3)no2)cc1[N+](=O)[O-] returned KB-V1 MDR tox inactive, TDP1 cell CPT inconclusive, KB-3-1 cytotox inactive and TDP1 cell noCPT inconclusive.
For CC(C)(C)NC(=O)CSC(=Nc1cccc(F)c1)NC#N the results were HT1080-NT tox 1%, KB-V1 MDR tox inactive, TDP1 cell CPT inconclusive, HT1080 IDH1KD tx -8%, KB-3-1 cytotox inactive and TDP1 cell noCPT inconclusive.
Screening CCOc1ccc(C(=O)NNC(=O)CN2C(=O)C3CC=CCC3C2=O)cc1OC (stereo not given) returned HT1080-NT tox 18%, KB-V1 MDR tox inactive, TDP1 cell CPT 5%, HT1080 IDH1KD tx 9%, KB-3-1 cytotox inactive and TDP1 cell noCPT -8%.
`CCCC(C)C(=O)Nc1nc(C)c(-c2csc(Nc3cc(Cl)ccc3C)n2)s1` (stereo not given) gave HT1080-NT tox -5%, KB-V1 MDR tox inactive, TDP1 cell CPT inconclusive, HT1080 IDH1KD tx -6%, KB-3-1 cytotox inconclusive and TDP1 cell noCPT inconclusive.
`COc1cc(C)ccc1NC(=O)Cc1csc(NC(=O)Nc2ccccc2OC)n1` gave HT1080-NT tox inconclusive, KB-V1 MDR tox inconclusive, TDP1 cell CPT 23µM*, HT1080 IDH1KD tx inconclusive, KB-3-1 cytotox inconclusive and TDP1 cell noCPT 23µM*.
COc1ccccc1N(CC(=O)Nc1ccc(Br)cc1F)S(=O)(=O)c1cccs1 was read as HT1080-NT tox -19%, KB-V1 MDR tox inactive, TDP1 cell CPT inconclusive, HT1080 IDH1KD tx -12%, KB-3-1 cytotox inconclusive and TDP1 cell noCPT inconclusive.
`CC(=O)c1c(N2CCOCC2)[nH]c(-c2ccccc2)nc1=S` gave HT1080-NT tox -10%, KB-V1 MDR tox inactive, TDP1 cell CPT 16µM*, HT1080 IDH1KD tx -2%, KB-3-1 cytotox inactive and TDP1 cell noCPT inconclusive.
Screening Cc1ccc(CN2CCCn3nc(C(=O)NCCC(C)C)cc3C2=O)cc1 returned KB-V1 MDR tox inactive, TDP1 cell CPT -19%, KB-3-1 cytotox inactive and TDP1 cell noCPT -23%.
Screening CCC(C)N(C(=O)CSc1nc(-c2ccccc2)cs1)C1CCS(=O)(=O)C1 (stereo not given) returned HT1080-NT tox 1%, KB-V1 MDR tox inactive, TDP1 cell CPT inconclusive, HT1080 IDH1KD tx 0%, KB-3-1 cytotox inactive and TDP1 cell noCPT inconclusive.
Screening O=C(Nc1ccc(F)cc1)c1nc2c(nnn2Cc2cccc3ccccc23)c(=O)[nH]1 returned HT1080-NT tox -3%, KB-V1 MDR tox inactive, TDP1 cell CPT inconclusive, HT1080 IDH1KD tx -2%, KB-3-1 cytotox inactive and TDP1 cell noCPT 15µM*.
`CCCCNC(=O)/C(C#N)=C/c1ccc(C(=O)OC)cc1` gave HT1080-NT tox -15%, KB-V1 MDR tox inactive, TDP1 cell CPT inconclusive, HT1080 IDH1KD tx 19%, KB-3-1 cytotox inactive and TDP1 cell noCPT inconclusive.
For Cc1cccc(CN2CCC(CNC(=O)CSc3cc(=O)n(C)c4cc(Cl)ccc34)CC2)c1 the results were HT1080-NT tox -1%, KB-V1 MDR tox inactive, TDP1 cell CPT 9%, HT1080 IDH1KD tx 9%, KB-3-1 cytotox inactive and TDP1 cell noCPT 0%.
CCCC1=Nc2cc(C(=O)NCc3ccccc3)ccc2Sc2ccccc21 was read as TDP1 cell CPT 4.1µM* and TDP1 cell noCPT 3.3µM*.
For O=c1c(-c2ccc(O)cc2)coc2c(C3OC(CO)C(O)C(O)C3O)c(O)ccc12 (stereo not given) the results were TDP1 cell CPT -7% and TDP1 cell noCPT -4%.
O=C(NCC(c1cccnc1)N1CCN(c2ccccc2)CC1)C1CCCCC1 (stereo not given) was read as HT1080-NT tox 0%, KB-V1 MDR tox 21µM*, TDP1 cell CPT inconclusive, HT1080 IDH1KD tx -3%, KB-3-1 cytotox inactive and TDP1 cell noCPT inconclusive.
CC1(C(=O)NCC2CC2)Cc2c(-c3cccc(C(F)(F)F)c3)ccnc2O1 (stereo not given) was read as HT1080-NT tox inconclusive, KB-V1 MDR tox inconclusive, TDP1 cell CPT 5.8µM*, HT1080 IDH1KD tx 21µM*, KB-3-1 cytotox inconclusive and TDP1 cell noCPT 5.8µM*.
O=c1c2sc3ccccc3c2n(Cc2cccc(C(F)(F)F)c2)c(=O)n1-c1ccccc1 was read as KB-V1 MDR tox inactive, TDP1 cell CPT inconclusive, KB-3-1 cytotox inactive and TDP1 cell noCPT 13µM*.
Screening CCCC(=O)Nc1ccc(C(=O)n2ccc(C)n2)cc1 returned HT1080-NT tox 0%, KB-V1 MDR tox inactive, TDP1 cell CPT -2%, HT1080 IDH1KD tx 11%, KB-3-1 cytotox inactive and TDP1 cell noCPT -14%.
`O=C(CSc1ccc(-c2nc3ccccc3[nH]2)cn1)Nc1ccc(S(=O)(=O)N2CCCC2)cc1` gave HT1080-NT tox -13%, KB-V1 MDR tox inconclusive, TDP1 cell CPT inconclusive, HT1080 IDH1KD tx -6%, KB-3-1 cytotox inactive and TDP1 cell noCPT 13µM*.
For O=C(CCl)Nc1cccc(S(=O)(=O)NC2=NCCC2)c1 the results were HT1080-NT tox 18µM*, KB-V1 MDR tox inactive, TDP1 cell CPT 8.2µM*, HT1080 IDH1KD tx 16µM*, KB-3-1 cytotox 18µM* and TDP1 cell noCPT 6.5µM*.
